According to PubChem BioAssay (NCATS):
Several values for one entry are separate records, joined by “and”; a condition that tells them apart may be missing. Identical values can stand only once. Records with an inconclusive call do not appear. Activity calls are given as the source filed them. Unless noted, calls come from the whole dose curve; as a rule, active = well fitted curve in the direction sought with a large enough effect; inconclusive = small, poorly fitted or top-dose-only effect, or another doubt; inactive = no such curve, though single readings can be large; an effect the other way counts as inactive or inconclusive.

Experiments:
[1] = molecular target: Mitogen-activated protein kinase 10 (Mus musculus) (UniProt Q61831); experiment: JNK3 AlphaScreen Assay (AID 530; active = well fitted curve in either direction with a large enough effect, not every such curve was filed as active;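 note: kinase came from lysate of stimulated human HepG2 cells; signal reports phosphorylation of biotinylated GST-cJun 1-79 at Ser73 with 10 µM ATP; series mostly up to about 57 µM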)
Summary of the method: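 Activity was read by AlphaScreen after JNK3-containing HepG2 lysate (cytokine pre-activated) phosphorylated biotinylated GST-cJun with 10 uM ATP at room temperature. Phospho-Ser73 cJun antibody with Protein-A acceptor beads provided detection.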

[2] = molecular target: 3',5'-cyclic-AMP phosphodiesterase 4B (Homo sapiens) (UniProt Q07343); experiment: qHTS Assay for Inhibitors of PDE-IV (AID 607; active = well fitted activation curve with a large enough effect in the main read-out, with a control signal flat, not every such curve was filed as active)
Summary of the method: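 The readout is membrane depolarisation from a cAMP-sensing CNG channel, detected with a potential dye at ex 535/em 590. Cells were HEK293-derived (endogenous PDE-IV) at 1000 cells/well, titrated up to 22.9 uM final.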

[3] = Cell Viability - N2a (AID 540); note: nearly all actives have a fitted effect of over 45% in size
Summary of the method: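 Cytotoxicity was scored as loss of cellular ATP in N2a cells, a mouse neuroblastoma line. Compounds are applied in a qHTS concentration series for 40 hr at 37 °C.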

[4] = Cell Viability - NIH 3T3 (AID 541); note: nearly all actives have a fitted effect of over 25% in size
Summary of the method: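 Cells seeded at 1000/well, rested 5 hr at 37 °C, then dosed and incubated 40 hr at 37 °C. CellTiter-Glo added, 20 min room temperature, luminescence read. AC50 by Hill fit.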

[5] = Cell Viability - HUV-EC-C (AID 542); note: nearly all actives have a fitted effect of over 35% in size
Summary of the method: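 Cells were seeded at 1000 per well and incubated 5 hr at 37 °C before compound addition. After 40 hr at 37 °C, CellTiter-Glo reagent was added for 20 min and luminescence read. AC50 values came from Hill-equation modelling.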

[6] = Cell Viability - H-4-II-E (AID 543); note: nearly all actives have a fitted effect of over 35% in size
Summary of the method: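 Cells seeded at 1500 per well and rested 5 hr; compounds added; 40 hr incubation at 37 °C; CellTiter-Glo added, 20 min at room temperature; luminescence read. Hill-equation fits gave AC50.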

[7] = Cell Viability - SH-SY5Y (AID 544); note: nearly all actives have a fitted effect of over 55% in size
Summary of the method: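 Cells were plated at 1500 per well and allowed 5 hr at 37 °C. Compounds were added across a concentration range and incubated 40 hr at 37 °C. CellTiter-Glo was added for 20 min at room temperature before luminescence reading.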

[8] = Cell Viability - Renal Proximal Tubule (AID 545); note: nearly all actives have a fitted effect of over 40% in size
Summary of the method: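 Rat renal proximal tubule primary cells, 1000/well, exposed to compounds for 40 hr at 37 °C in complete medium; cellular ATP read by CellTiter-Glo luminescence. AC50 from concentration-response fitted with standard Hill equation.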

[9] = Cell Viability - Mesenchymal (AID 546);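 note: cells exposed to compound for 40 hours before reading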
Summary of the method: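 Human renal mesenchymal cells (glomerulus-derived), 1000 cells/well, 5 hr 37 °C pre-incubation; compound 40 hr, 37 °C; CellTiter-Glo, 20 min RT; luminescence; AC50 via Hill equation.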

[10] = Cellular Toxicity (caspase-3) HepG2 (AID 654);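 note: cells exposed to compound for 16 hours before reading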
Summary of the method: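 Caspase 3/7 activation in HepG2 is measured as rising luminescence after a 16 hr treatment at 37 °C. Values are scaled between DMSO basal and 100 uM tamoxifen, and AC50 is fitted with the Hill equation.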

[11] = Cellular Toxicity (caspase-3) Jurkat (AID 655);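 note: cells exposed to compound for 16 h at 37 °C before reading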
Summary of the method: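 Jurkat cells (5000/well) in complete medium exposed 16 h at 37 C; caspase-3/7 activity read by Caspase-Glo luminescence after 20 min at room temperature. Normalized to DMSO and 100 uM tamoxifen; AC50 from Hill fits.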

[12] = Cellular Toxicity (caspase-3) HUV-EC-C (AID 656)
Summary of the method: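 HUV-EC-C cells (1000/well) in complete medium, compound-treated 16 h at 37 °C; caspase-3/7 activity read by Caspase-Glo 3/7 luminescence. Normalized to DMSO (basal) and 100 uM tamoxifen (100%); AC50 from Hill-equation concentration-response fits.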

[13] = Cellular Toxicity (caspase-3) SHSY5Y (AID 657)
Summary of the method: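 SH-SY5Y human neuroblastoma cells, 1500/well, exposed to compound for 16 hours at 37 °C in complete medium. Caspase-3/7 activity read by Caspase-Glo luminescence after 1 hr at room temperature, normalized to DMSO and 10 uM staurosporine; AC50 from Hill fit.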

[14] = Cellular Toxicity (caspase-3) BJ (AID 658)
Summary of the method: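 qHTS, BJ fibroblasts, 1000 cells/well; 5 hr preincubation, 16 hr compound, 37 °C; Caspase-Glo 3/7 reagent, 1 hr RT; luminescence. DMSO = 0%, 10 uM staurosporine = 100%. Hill-equation AC50.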

[15] = Cellular Toxicity (caspase-3) MRC-5 (AID 659)
Summary of the method: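 MRC-5 fibroblasts, 1500/well; 16 h cpd, 37 °C; Caspase-Glo 3/7, 1 h RT; lumi read. Norm: DMSO = 0%, 10 uM staurosporine = 100%. Hill-fit AC50 from qHTS conc-response.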

[16] = Cellular Toxicity (caspase-3) Mesangial (AID 660);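 note: cells exposed to compound for 16 h before the caspase read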
Summary of the method: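 Seed cells derived from normal human renal glomeruli, incubate 5 h, add compounds across concentrations and incubate 16 h at 37 °C. Caspase 3/7 activation is then quantified by luciferase light, with AC50 derived by Hill modeling.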

[17] = Cellular Toxicity (caspase-3) SK-N-SH (AID 661)
Summary of the method: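 Cells were seeded and incubated 5 hr at 37 °C, dosed with compound over a concentration range for 16 hr, then given Caspase-Glo 3/7 reagent for 1 hr at room temperature before luminescence reading.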

[18] = Cellular Toxicity (caspase-3) H-4-II-E (AID 663);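 note: cells exposed to compound for 16 hr before readout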
Summary of the method: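 H-4-II-E rat hepatoma, 1500 cells/well, 5 hr settle at 37 °C; compound 16 hr, 37 °C, complete medium; Caspase-Glo 3/7, 20 min RT; luminescence. DMSO = 0%, 100 uM tamoxifen = 100%; Hill-equation AC50.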

[19] = molecular target: Glucocorticoid receptor (Homo sapiens) (UniProt P04150); experiment: GR-GFP Redistribution (AID 450;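 active = compounds whose dose series gives a full or clear partial fitted curve of increased nuclear translocation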; note: potency is the fitted concentration of half-maximal effect); conditions: U2OS GR-GFP nuclear translocation, laser cytometry, 2 h
[20] = molecular target: Glucocorticoid receptor (Homo sapiens) (UniProt P04150); experiment: GR-EFC Redistribution (AID 451; calls by dose curve; note: potency is the fitted concentration of half-maximal effect); conditions: CHO-K1 GR-EFC translocation, beta-gal luminescence, 2 h
Summary of the method: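 CHO-K1 cells expressing nuclear EA and GR-ED fragments of b-gal; compounds titrated up to 46 uM final, 2 h at 37 C. GR nuclear translocation read as complemented b-gal luminescence after 1 h RT detection.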

Measured: Potency

Chain of 3',5'-cyclic-AMP phosphodiesterase 4B (Homo sapiens) (Q07343 whole entry, looked up): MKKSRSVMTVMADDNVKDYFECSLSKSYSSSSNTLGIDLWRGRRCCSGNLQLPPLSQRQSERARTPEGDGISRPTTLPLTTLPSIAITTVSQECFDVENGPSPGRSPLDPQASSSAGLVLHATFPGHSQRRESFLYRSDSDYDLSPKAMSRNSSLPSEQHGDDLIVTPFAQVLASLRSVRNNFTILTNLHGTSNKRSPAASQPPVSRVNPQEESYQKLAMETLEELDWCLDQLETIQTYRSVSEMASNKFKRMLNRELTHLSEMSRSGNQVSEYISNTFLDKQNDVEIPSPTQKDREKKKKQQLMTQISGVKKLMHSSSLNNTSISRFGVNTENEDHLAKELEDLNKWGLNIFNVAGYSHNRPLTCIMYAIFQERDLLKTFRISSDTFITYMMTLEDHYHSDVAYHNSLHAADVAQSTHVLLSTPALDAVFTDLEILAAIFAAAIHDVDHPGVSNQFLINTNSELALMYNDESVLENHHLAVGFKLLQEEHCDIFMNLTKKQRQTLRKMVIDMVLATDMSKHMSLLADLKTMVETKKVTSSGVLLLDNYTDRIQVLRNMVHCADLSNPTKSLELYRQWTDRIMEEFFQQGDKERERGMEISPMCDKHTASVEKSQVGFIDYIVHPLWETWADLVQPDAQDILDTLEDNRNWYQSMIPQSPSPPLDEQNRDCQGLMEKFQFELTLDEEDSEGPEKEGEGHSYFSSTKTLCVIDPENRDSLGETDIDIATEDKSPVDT
Chain of Glucocorticoid receptor (Homo sapiens) (P04150 whole entry, looked up, the tested form may be a part): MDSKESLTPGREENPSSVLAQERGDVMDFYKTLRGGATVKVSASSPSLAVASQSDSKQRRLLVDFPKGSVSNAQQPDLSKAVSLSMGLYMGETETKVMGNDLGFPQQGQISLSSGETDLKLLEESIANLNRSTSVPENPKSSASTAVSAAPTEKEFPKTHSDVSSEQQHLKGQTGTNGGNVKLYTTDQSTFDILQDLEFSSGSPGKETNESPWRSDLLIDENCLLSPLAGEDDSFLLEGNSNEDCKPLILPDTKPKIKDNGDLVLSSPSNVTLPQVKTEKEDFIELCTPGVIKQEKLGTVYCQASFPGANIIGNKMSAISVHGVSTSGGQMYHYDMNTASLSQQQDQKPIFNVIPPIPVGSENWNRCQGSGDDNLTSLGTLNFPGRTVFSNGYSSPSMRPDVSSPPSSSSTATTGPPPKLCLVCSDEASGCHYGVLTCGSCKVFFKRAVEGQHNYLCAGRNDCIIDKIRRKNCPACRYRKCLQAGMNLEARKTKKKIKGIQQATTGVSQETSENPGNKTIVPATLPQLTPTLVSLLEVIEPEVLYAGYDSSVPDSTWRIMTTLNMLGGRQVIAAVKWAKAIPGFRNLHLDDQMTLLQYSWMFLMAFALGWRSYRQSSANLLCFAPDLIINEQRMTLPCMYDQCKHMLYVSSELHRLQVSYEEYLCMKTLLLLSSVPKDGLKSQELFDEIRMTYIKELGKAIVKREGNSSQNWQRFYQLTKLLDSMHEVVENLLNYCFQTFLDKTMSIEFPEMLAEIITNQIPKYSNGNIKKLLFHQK

CCc1cccc2c3c([nH]c12)[C@@](CC)(CC(=O)O)OCC3
inactive: [1] | [2]

COc1ccc(CCC(=O)c2c(O)cc(O[C@@H]3O[C@H](CO)[C@@H](O)[C@H](O)[C@H]3O[C@@H]3O[C@@H](C)[C@H](O)[C@@H](O)[C@H]3O)cc2O)cc1O
not listed: [2] | [19] | [20]
inactive: all other assays above

CC(C)C[C@H](NC(=O)[C@@H]1O[C@H]1C(=O)O)C(=O)NCCCCN=C(N)N
inactive: [19] > 46 µM and > 20.6 µM | [20] > 46 µM | [1] | [2]

C=C1C[C@]23C[C@@]1(O)CC[C@H]2[C@@]12C=C[C@H](O)[C@@](C)(C(=O)O1)[C@H]2[C@@H]3C(=O)O
not listed: [2] | [19] | [20]
inactive: all other assays above

C[C@]1(C2CCCC2)Cc2cc(OCC(=O)O)c(Cl)c(Cl)c2C1=O
inactive: [19] > 46 µM | [20] > 46 µM | [1] | [2]
